Most compounds without a hit are left out; they make up all but 10% or so of the library.
HEK cytotox: HEK 293 cell cytotoxicity; hit rate 6.6% among 94,000; Potency, µM (titrated, usually from 115 µM), for the others: top-dose activity change, negative = cytotoxicity, most hits filed as inhibitors; HEK 293 viability, ATP luminescence (CellTiter-Glo), 48-72 h; AID 1345083; note: % is set by controls: 0 for no effect and ±100 for the full control effect; nearly all actives have a fitted effect of over 60% in size
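Luminescence from cellular ATP, measured with CellTiter-Glo, indicates HEK 293 viability. Cells plated at 250 cells/well are treated with compound for 48 or 72 hr at 37 degree Celsius before reagent addition.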
NPR1 antag: blocks ANP-stimulated signaling of human Npr1 receptor; P16066; HEK293 hNpr1 GloSensor cGMP, ANP-stimulated luminescence; Potency, µM (doses to about 46.3 µM), for inactives: top-dose activity change, negative = inhibition, usual class: inhibitors; hit rate 1.6% among 76,000; AID 1347048; calls by dose curve; note: % is set by controls: 0 for no effect and ±100 for the full control effect; nearly all actives have a fitted effect of over 60% in size
Target sequence (P16066 whole entry, looked up): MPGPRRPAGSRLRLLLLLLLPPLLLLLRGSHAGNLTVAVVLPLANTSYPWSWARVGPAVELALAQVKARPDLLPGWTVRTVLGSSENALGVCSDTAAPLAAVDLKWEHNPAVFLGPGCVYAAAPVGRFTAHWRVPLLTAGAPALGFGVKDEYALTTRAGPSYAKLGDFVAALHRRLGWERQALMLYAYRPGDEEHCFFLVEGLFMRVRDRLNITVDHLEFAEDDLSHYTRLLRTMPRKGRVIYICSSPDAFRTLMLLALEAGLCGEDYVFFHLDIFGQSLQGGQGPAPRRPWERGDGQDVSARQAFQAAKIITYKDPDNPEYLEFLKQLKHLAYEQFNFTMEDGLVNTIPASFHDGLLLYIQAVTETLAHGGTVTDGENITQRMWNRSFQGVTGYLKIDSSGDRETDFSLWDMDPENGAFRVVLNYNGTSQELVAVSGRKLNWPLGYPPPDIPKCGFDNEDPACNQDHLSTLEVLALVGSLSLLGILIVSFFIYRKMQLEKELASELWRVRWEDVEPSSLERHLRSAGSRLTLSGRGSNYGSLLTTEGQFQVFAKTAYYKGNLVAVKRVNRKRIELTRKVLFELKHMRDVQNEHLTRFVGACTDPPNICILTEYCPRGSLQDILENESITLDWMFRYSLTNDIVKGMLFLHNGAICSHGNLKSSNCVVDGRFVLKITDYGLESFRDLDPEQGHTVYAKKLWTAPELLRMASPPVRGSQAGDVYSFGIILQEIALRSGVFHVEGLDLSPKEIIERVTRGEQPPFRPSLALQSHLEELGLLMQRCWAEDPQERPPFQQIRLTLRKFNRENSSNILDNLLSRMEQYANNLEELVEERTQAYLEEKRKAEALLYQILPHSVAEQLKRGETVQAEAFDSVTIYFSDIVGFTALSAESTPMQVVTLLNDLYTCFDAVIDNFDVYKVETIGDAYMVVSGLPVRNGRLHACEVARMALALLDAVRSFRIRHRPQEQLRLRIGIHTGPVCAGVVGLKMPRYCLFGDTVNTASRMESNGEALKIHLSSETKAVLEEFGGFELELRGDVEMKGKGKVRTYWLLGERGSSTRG
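Compound pre-incubated 30 min at room temperature on GloSensor-loaded HEK293 cells stably carrying hNpr1 and the pGS-40F cGMP biosensor. Stimulation uses hNppA at 0.1 nM final; luminescence is taken at baseline and 20 min post-agonist.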
GPT2 inhibitor: blocks human glutamate pyruvate transaminase 2. Q8TD30. hit rate 0.25% among 100,000. AID 1671188. Potency, µM (doses to about 57.7 µM), without a hit: at the top dose activity change, negative = inhibition, usual class: inhibitors. Recombinant GPT2, coupled pyruvate oxidase/HRP Amplex Red fluorescence; note: % is set by controls: 0 for no effect and ±100 for the full control effect; nearly all actives have a fitted effect of over 60% in size
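Recombinant GPT2 (10ng/uL) with 250uM a-KG and 2mM L-alanine, 30 min at room temperature, in HEPES pH 7.5 buffer. Pyruvate detected by pyruvate oxidase/HRP/Amplex Red fluorescence after 30 min in the dark; AOA (50uM) as positive control.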
FLuc inh: inhibitors of firefly (Photinus pyralis) luciferase; P08659; purified P. pyralis luciferase, luminescence, biochemical; Potency, µM (top dose mostly 115 µM), actives largely listed as inhibitors; hit rate 2.5% among 76,000; note: % is set by controls: 0 for no effect and ±100 for the full control effect; nearly all actives have a fitted effect of over 65% in size
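Cell-free enzyme assay, 10nM P. pyralis luciferase, luciferin and ATP each at 10uM. Inhibition profiled over a 6-point titration, read as luminescence.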
NIH3T3 tox: NIH 3T3 cell cytotoxicity; NIH 3T3 viability, CellTiter-Glo ATP luminescence, 48-72 h; Potency, µM (titrated, usually from 96.7 µM), without a hit: at the highest dose activity change, negative = cytotoxicity, hits mostly inhibitors; hit rate 4.3% among 94,000; note: % is set by controls: 0 for no effect and ±100 for the full control effect; nearly all actives have a fitted effect of over 55% in size
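NIH 3T3 cells at 400 cells/well received 23 nL of compound by pintool and were incubated 48 or 72 h at 37 °C. Viability was read as ATP-coupled CellTiter-Glo luminescence.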
Npr1 antag conf: hNpr1 antagonism, confirmation assay. shares compounds with NPR1 antag. HEK293 hNpr1 cGMP GloSensor luminescence, ANP-stimulated. Potency, µM (titrated, usually from 57.6 µM), without a hit: top-dose activity change, negative = inhibition, most hits filed as inhibitors. hit rate 76% among 1,400; calls by dose curve; note: nearly all actives have a fitted effect of over 70% in size
NPR2 antag: hNpr2 antagonism, selectivity versus Npr1; shares compounds with NPR1 antag; Potency, µM (top dose mostly 57.6 µM), inactives show top-dose activity change, negative = inhibition, usual class: inhibitors; hit rate 67% among 1,400; HEK293 hNpr2 GloSensor cGMP luminescence, CNP-stimulated; calls by dose curve; note: nearly all actives have a fitted effect of over 70% in size
FLuc counter: inhibits firefly luciferase, false Npr1 antagonist flag; AID 1347047; hit rate 0.7% among 1,400; purified FLuc enzyme, luminescence, Km substrate; shares compounds with NPR1 antag; Potency, µM (doses to about 57.6 µM), without a hit: top-dose activity change, negative = inhibition, actives largely listed as inhibitors; note: 0% is about no effect
GloSensor cGMP: control cell line activity, Npr1 antagonist counter-screen | HEK293 GloSensor cGMP, SNP-stimulated, luminescence | hit rate 69% among 1,400 | shares compounds with NPR1 antag | Potency, µM (series often up to 57.6 µM), for the others: at the top dose activity change, negative = inhibition, hits mostly inhibitors; calls by dose curve; note: % is set by controls: 0 for no effect and ±100 for the full control effect; nearly all actives have a fitted effect of over 70% in size
Starred values were filed as active, the others as inactive; i = inactive; u = inconclusive; x = not tested or not shown; [ ] = remark or other dose. Unless noted, calls come from the whole dose curve; as a rule, active = well fitted curve in the direction sought with a large enough effect; inconclusive = small, poorly fitted or top-dose-only effect, or another doubt; inactive = no such curve, though single readings can be large; an effect the other way counts as inactive or inconclusive. Potency is the fitted concentration of half-maximal effect.

SMILES	HEK cytotox	NPR1 antag	GPT2 inhibitor	FLuc inh	NIH3T3 tox	Npr1 antag conf	NPR2 antag	FLuc counter	GloSensor cGMP
O=C(NCc1ccc(F)cc1)c1cn2cc(-c3cccc(C(F)(F)F)c3)sc2n1	-24%	x	i	x	u	x	x	x	x
Cc1nnc(SCC2=C(C(=O)O)N3C(=O)[C@@H](NC(=O)Cn4cnnn4)[C@H]3SC2)s1	x	x	i	x	x	x	x	x	x
O=C(NCc1ccccc1F)c1ccc2c(c1)CN(Cc1ccncc1)CCO2	u	13µM*	i	i	-36%	17µM*	17µM*	5%	11µM*
Cn1c(CNC(=O)c2ccc3nccn3c2)nc2cc(C(F)(F)F)ccc21	u	11µM*	u	i	u	22µM*	19µM*	-10%	27µM*
CC(C)c1ccc(CC(=O)N2CCCc3ncc(C(=O)Nc4cccnc4)cc32)cc1	8.9µM*	1.4µM*	i	i	2.8µM*	3.5µM*	6.3µM*	-10%[86.2 µM]	5µM*
O=C(c1ccc(F)c(F)c1)N1CCN(c2cc(-c3ccc(F)cc3)[nH]n2)CC1	u	u	-2%	i	u	x	x	x	x
COc1ccc(-c2noc(CC3CCN(C(=O)c4ccc(C)nc4)CC3)n2)cc1	u	7.1µM*	4%	i	u	5.4µM*	6.9µM*	-1%	5.4µM*
COCC1(O)CCOC2(CCN(C(=O)c3cccs3)CC2)C1 (centres undefined)	-8%	x	0%	x	-13%	x	x	x	x
Cc1nn2c(c1-c1ccccc1[S+](C)(=O)[O-])N(CCCc1ccccc1)CCC2	u	18µM*	1%[88.5 µM]	i	u	5.6µM*	25µM*	3%[86.2 µM]	4.4µM*
COc1ccc(Nc2ccnc(N3CCC(NC(=O)c4ccc(OC)cc4)CC3)n2)cc1	u	x	-15%	x	u	x	x	x	x
COc1ccc(C(C)NC(=O)C2CCN(c3cc(C(F)(F)F)ncn3)CC2)cc1 (centres undefined)	u	16µM*	i	i	u	24µM*	27µM*	2%	22µM*
COc1ccc(C(=O)N2CCN(C(=O)c3nnn4c3COC(c3ccc(Cl)cc3)C4)CC2)c(C)c1 (centres undefined)	u	10µM*	i	i	u	19µM*	19µM*	-1%	14µM*
COc1cccc(CC(=O)N2CCN(C(=O)c3nnn4c3COC(c3ccccc3)C4)CC2)c1 (centres undefined)	-8%	-14%	i	i	-2%	x	x	x	x
COc1cc(-c2cc(-c3ccccc3)nc3c(C)noc23)ccn1	-27%[172 µM]	-19%[70.6 µM]	4%[88.5 µM]	i	u	x	x	x	x
O=C(c1ccc(F)cc1)N1CCCC(n2cc(-c3nc(-c4ccccc4)no3)nn2)C1 (centres undefined)	u	u	2%	u	u	24µM*	24µM*	u	24µM*
CC1=C[C@@H](CNC(=O)Cn2cnnn2)[C@H](C(C)C)C[C@H]1Cc1nc2ccncc2[nH]1	u	2%[70.6 µM]	-3%[88.5 µM]	i	-26%[174 µM]	x	x	x	x
CN(Cc1cccnc1)c1ccc2ncc(Nc3ccc(C(F)(F)F)cc3)n2n1	45µM*	25µM*	-9%[88.5 µM]	i	u	22µM*	31µM*	2%[86.2 µM]	22µM*

Bioassay records deposited in PubChem by National Center for Advancing Translational Sciences (NCATS).
